APOBEC3G inh = inhibitors of human APOBEC3G DNA deaminase. recombinant A3G, ssDNA deamination FAM/TAMRA fluorescence. inhibition, % at 20 µM. 330,000 compounds, 0.28% hits. Q9HC16. AID 493012;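 active = inhibition of at least 40% at 20 µM, with no more than 30% in the related APOBEC3A deaminase screen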
GRK2 inh = inhibitors of human GRK2 displacing RNA aptamer | P25098 | bead flow cytometry, FAM-aptamer displacement from GRK2 | 330,000 compounds, 0.59% hits | inhibition of aptamer binding, % at 10 µM;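 active = inhibition of aptamer binding above 40%, roughly 3 SD of noise, on plates passing a quality check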;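 also: median bead fluorescence of bound FAM aptamer so fluorescent compounds give negative values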
A3A deaminase = inhibitors of human APOBEC3A DNA deaminase. P31941. recombinant A3A, FAM/TAMRA ssDNA deamination fluorescence. inhibition, % at 20 µM. 330,000 compounds, 0.41% hits;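 active = at least 40% inhibition at 20 µM here, with at most 30% in a related deaminase screen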
VLA-4 inh = inhibition in a human VLA-4 binding assay. AID 2557. VLA-4 expressing cells, ligand binding flow cytometry. P13612. inhibition, % (about 7 µM as worked out from the volumes in the protocol). 330,000 compounds, 0.2% hits; in the data active = inhibition above about 50%
VLA-4 mod pick = human VLA-4 allosteric modulation in cherry picked compounds; inhibition, % at 6.7 µM; 1,300 compounds, 2% hits; shares compounds with VLA-4 inh; U937 cells, HUTS-21 LIBS mAb binding, flow cytometry; LDV ligand present at threefold Kd; in the data active = inhibition above about 40%
Numbers stand for hits. Hits are enriched below; roughly 1.4% of the tested compounds scored in any of these assays.

Cc1nc(N2CCN(C(=O)c3ccco3)CC2)nc2c1C(=O)CCC2 was read as APOBEC3G inh inactive, GRK2 inh inactive, A3A deaminase inactive and VLA-4 inh inactive.
Screening CS(=O)(=O)c1nc(S(=O)(=O)c2ccc(Cl)cc2)c(NCCCN2CCCC2=O)s1 returned APOBEC3G inh inactive, GRK2 inh inactive, A3A deaminase inactive and VLA-4 inh inactive.
`CCOCCn1c(=NC(=O)/C=C/c2ccccc2Cl)sc2cc(NC(C)=O)ccc21` gave APOBEC3G inh inactive, GRK2 inh inactive, A3A deaminase inactive, VLA-4 inh inactive and VLA-4 mod pick inactive.
Screening CC1CCCC(C)N1CCCNC(=O)c1ccc2nc(N3CCCCC3)sc2c1 (stereo not drawn) returned APOBEC3G inh inactive, GRK2 inh inactive, A3A deaminase inactive, VLA-4 inh 51 and VLA-4 mod pick inactive.
For Cc1cc(C)nc(/N=C2\NC(=O)CC(C(=O)O)N2c2ccc(F)c(Cl)c2)n1 (stereo not drawn) the results were APOBEC3G inh inactive, GRK2 inh inactive, A3A deaminase inactive and VLA-4 inh inactive.
Screening C=C1C(O)[C@@H]2O[C@]3(CC[C@H](/C=C/C(C)[C@@H]4CC(C)=CC5(O[C@H](C[C@@](C)(O)CO)CCC5O)O4)O3)CC[C@H]2O[C@@H]1C(O)CC(C)[C@H]1OC2(CCCCO2)CCC1C (stereo partly drawn) returned APOBEC3G inh inactive, GRK2 inh inactive, A3A deaminase inactive, VLA-4 inh 53.9 and VLA-4 mod pick 52.0.
CC(=O)c1ccc(N2CCN(C(=O)c3cc(-c4cccnc4)nc4ccc(Br)cc34)CC2)cc1 was read as APOBEC3G inh inactive, GRK2 inh inactive, A3A deaminase inactive and VLA-4 inh inactive.
For CCOC(=O)Cc1nnc(Nc2ccc(C(=O)NC)cc2)c2ccccc12 the results were APOBEC3G inh inactive, GRK2 inh inactive, A3A deaminase inactive and VLA-4 inh inactive.
Screening COc1ccc(C)cc1S(=O)(=O)Nc1cccc(C)c1 returned APOBEC3G inh inactive, GRK2 inh inactive, A3A deaminase inactive, VLA-4 inh inactive and VLA-4 mod pick inactive.
Screening CC(C)Cn1c(N)c(C(=O)CSc2nnc(-c3ccco3)n2C)c(=O)n(C)c1=O returned APOBEC3G inh inactive, GRK2 inh inactive, A3A deaminase inactive, VLA-4 inh 53.2 and VLA-4 mod pick inactive.
`COC(=O)c1ccc(NC(=O)c2sc3nc(-c4ccccc4)cn3c2C)cc1` gave APOBEC3G inh inactive, GRK2 inh inactive, A3A deaminase inactive, VLA-4 inh 51.9 and VLA-4 mod pick inactive.
For COc1ccc(CCNC(=O)COc2coc(CN3c4ccccc4CC3C)cc2=O)cc1OC (stereo not drawn) the results were APOBEC3G inh inactive, GRK2 inh inactive, A3A deaminase inactive and VLA-4 inh inactive.
Screening COC(=O)c1ccc(N/C=C/C(=O)c2ccc(OC)c(OC)c2)cc1 returned APOBEC3G inh inactive, GRK2 inh inactive, A3A deaminase inactive and VLA-4 inh inactive.
CN(CC(=O)Nc1ccc(F)cc1)C(=O)COC(=O)c1ccccc1 was read as APOBEC3G inh inactive, GRK2 inh inactive, A3A deaminase inactive, VLA-4 inh 50.2 and VLA-4 mod pick inactive.
Screening O=[N+]([O-])c1ccc(C(O)CSC(=S)N2CCCCC2)cc1 (stereo not drawn) returned APOBEC3G inh inactive, GRK2 inh inactive, A3A deaminase inactive and VLA-4 inh inactive.
For CC(C)N1CCN(Cc2ccc(C#CC(C)(C)O)cc2)CC1CCO (stereo not drawn) the results were APOBEC3G inh inactive, GRK2 inh inactive, A3A deaminase inactive and VLA-4 inh inactive.
Screening COc1ccc(-c2c(C(F)(F)F)oc3c(CN4CCN(C)CC4)c(O)ccc3c2=O)cc1 returned APOBEC3G inh inactive, GRK2 inh inactive, A3A deaminase inactive, VLA-4 inh 92 and VLA-4 mod pick inactive.
For O=C(O)c1nnn(-c2ccc([N+](=O)[O-])cc2)c1-c1ccccc1 the results were APOBEC3G inh inactive, GRK2 inh inactive, A3A deaminase inactive and VLA-4 inh inactive.
For O=C1C2CCCN2C(=O)N1CCCCN1CCN(c2ccccc2)CC1 (stereo not drawn) the results were APOBEC3G inh inactive, GRK2 inh inactive, A3A deaminase inactive and VLA-4 inh inactive.
Cc1ccc(NC(=O)Cn2c(=O)oc3ccccc32)c(C)c1 was read as APOBEC3G inh inactive, GRK2 inh inactive, A3A deaminase inactive, VLA-4 inh inactive and VLA-4 mod pick inactive.
`Cc1cc(C)n(CCCNC(=O)CN(C)S(=O)(=O)c2ccc(Cl)cc2)n1` gave APOBEC3G inh inactive, GRK2 inh inactive, A3A deaminase inactive and VLA-4 inh inactive.
For COc1ccccc1N1CCN(S(=O)(=O)CCNC(=O)CC2CCCCC2)CC1 the results were APOBEC3G inh inactive, GRK2 inh inactive, A3A deaminase inactive and VLA-4 inh inactive.
For O=C(COC(=O)c1ccc(O)cc1O)c1ccc(Cl)cc1 the results were APOBEC3G inh inactive, GRK2 inh inactive, A3A deaminase inactive and VLA-4 inh inactive.
Screening COC(=O)/C(C#N)=C/c1ccc(-c2ccc(S(N)(=O)=O)cc2)o1 returned APOBEC3G inh inactive, GRK2 inh inactive, A3A deaminase inactive and VLA-4 inh inactive.
Screening O=c1[nH]c(CN2CCN(c3ccc(F)cc3)CC2)nc2ccccc12 returned APOBEC3G inh inactive, GRK2 inh inactive, A3A deaminase inactive and VLA-4 inh inactive.
`O=C(O)CC(NC(=O)C12CC3CC(CC(C3)C1)C2)c1ccc2c(c1)OCO2` (stereo not drawn) gave APOBEC3G inh inactive, GRK2 inh inactive, A3A deaminase inactive and VLA-4 inh inactive.
Screening CCn1c(/C=C/N(C(C)=O)c2ccccc2)[n+](CCCS(=O)(=O)[O-])c2cc(Cl)c(Cl)cc21 returned APOBEC3G inh inactive, GRK2 inh inactive, A3A deaminase inactive and VLA-4 inh inactive.
For CCCc1nc2ccccc2c(=O)n1/N=C/c1ccccc1O the results were APOBEC3G inh inactive, GRK2 inh inactive, A3A deaminase inactive, VLA-4 inh 90.6 and VLA-4 mod pick inactive.
`COc1ccccc1NC(=O)c1cc2ccccc2o/c1=N\O` gave APOBEC3G inh inactive, GRK2 inh inactive, A3A deaminase inactive and VLA-4 inh inactive.
`O=S(=O)(c1ccc(N2CCN(c3ccc(F)cc3)CC2)cc1)N1CCCC1` gave APOBEC3G inh inactive, GRK2 inh inactive, A3A deaminase inactive and VLA-4 inh inactive.
Cn1nccc1C(=O)OCC(=O)Nc1ccc(S(N)(=O)=O)cc1 was read as APOBEC3G inh inactive, GRK2 inh inactive, A3A deaminase inactive and VLA-4 inh inactive.
Screening O=C(CSc1ncccn1)N/N=C/c1ccc(OC2CSC2)cc1 returned APOBEC3G inh inactive, GRK2 inh inactive, A3A deaminase inactive and VLA-4 inh inactive.
OC(COCC1COc2ccccc2O1)CN1CCN(c2ccccc2)CC1 (stereo not drawn) was read as APOBEC3G inh inactive, GRK2 inh inactive, A3A deaminase inactive and VLA-4 inh inactive.
Screening Cc1ccc(-n2c(CSc3nc(C)cc(C)n3)nnc2SCC(=O)N2CCCC2)cc1 returned APOBEC3G inh inactive, GRK2 inh inactive, A3A deaminase inactive, VLA-4 inh 50.0 and VLA-4 mod pick inactive.
CCn1ccnc1CN(C)Cc1cn(C)nc1-c1ccccc1F was read as APOBEC3G inh inactive, GRK2 inh inactive, A3A deaminase inactive, VLA-4 inh inactive and VLA-4 mod pick inactive.

Bioassay records as filed in PubChem.
